# Test results: paper PMC7862700, “An all-to-all approach to the identification of sequence-specific readers for epigenetic DNA modifications on cytosine”
# Legend:
# Test in all cases: DAPPL (digital affinity profiling via proximity ligation, sequencing); 10 mM Tris-HCl pH 7.5, 50 mM NaCl, 1 mM DTT, 4% glycerol, room temperature, 30 min; GST-TFs on glutathione beads, 16-mer random dsDNA library, 0.1% formaldehyde crosslink after washing; high values mean tight binding
# FLI1 = molecular target: T1, FLI1 (Homo sapiens, UniProt Q01543 1-452); conditions: protein: recombinant; tags: N-terminal GST; dsDNA, one strand shown
# T1 sequence: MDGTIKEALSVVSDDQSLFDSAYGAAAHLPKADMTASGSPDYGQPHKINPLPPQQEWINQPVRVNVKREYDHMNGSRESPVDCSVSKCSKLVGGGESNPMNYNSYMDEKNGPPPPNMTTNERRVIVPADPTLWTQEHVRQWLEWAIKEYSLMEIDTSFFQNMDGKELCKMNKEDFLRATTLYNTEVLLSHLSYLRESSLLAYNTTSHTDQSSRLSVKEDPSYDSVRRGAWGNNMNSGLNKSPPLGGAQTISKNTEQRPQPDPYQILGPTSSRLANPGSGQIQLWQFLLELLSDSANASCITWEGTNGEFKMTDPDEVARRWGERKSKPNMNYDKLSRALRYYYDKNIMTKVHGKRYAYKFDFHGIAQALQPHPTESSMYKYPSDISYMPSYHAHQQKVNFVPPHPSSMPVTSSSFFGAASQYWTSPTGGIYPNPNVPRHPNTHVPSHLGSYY
# Summary of the method: (§1)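 Each value of binding signal is a hexamer's read frequency for a factor divided by the same hexamer's frequency in the tag-only sample. Barcoded, bead-captured GST fusions of human transcription factors made in yeast were pooled with that sample and incubated with 200 nmole of a random double-stranded 16-mer DNA library in Tris/NaCl/DTT/glycerol buffer at room temperature for 30 min. Washing, 0.1% formaldehyde crosslinking, proximity ligation, PCR and Illumina NextSeq500 sequencing followed.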
# ELK1 = molecular target: T2, ELK1 (Homo sapiens, UniProt P19419 1-428); conditions: protein: recombinant; tags: N-terminal GST; dsDNA, one strand shown
# T2 sequence: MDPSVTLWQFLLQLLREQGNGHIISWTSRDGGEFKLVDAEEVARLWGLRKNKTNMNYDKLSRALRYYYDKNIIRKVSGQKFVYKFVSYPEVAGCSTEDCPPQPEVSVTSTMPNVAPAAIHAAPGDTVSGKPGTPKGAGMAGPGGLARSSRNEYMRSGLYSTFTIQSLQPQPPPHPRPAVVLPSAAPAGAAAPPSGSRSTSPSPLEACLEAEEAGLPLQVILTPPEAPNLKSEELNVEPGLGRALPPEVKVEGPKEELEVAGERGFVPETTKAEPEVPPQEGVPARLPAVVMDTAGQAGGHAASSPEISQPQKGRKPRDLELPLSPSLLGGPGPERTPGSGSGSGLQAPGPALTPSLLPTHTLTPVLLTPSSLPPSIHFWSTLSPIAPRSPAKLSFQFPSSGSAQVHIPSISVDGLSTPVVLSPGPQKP
# Summary of the method: as §1
# GABPA = molecular target: T3, GABPA (Homo sapiens, UniProt Q06546 1-454); conditions: protein: recombinant; tags: N-terminal GST; dsDNA, one strand shown
# T3 sequence: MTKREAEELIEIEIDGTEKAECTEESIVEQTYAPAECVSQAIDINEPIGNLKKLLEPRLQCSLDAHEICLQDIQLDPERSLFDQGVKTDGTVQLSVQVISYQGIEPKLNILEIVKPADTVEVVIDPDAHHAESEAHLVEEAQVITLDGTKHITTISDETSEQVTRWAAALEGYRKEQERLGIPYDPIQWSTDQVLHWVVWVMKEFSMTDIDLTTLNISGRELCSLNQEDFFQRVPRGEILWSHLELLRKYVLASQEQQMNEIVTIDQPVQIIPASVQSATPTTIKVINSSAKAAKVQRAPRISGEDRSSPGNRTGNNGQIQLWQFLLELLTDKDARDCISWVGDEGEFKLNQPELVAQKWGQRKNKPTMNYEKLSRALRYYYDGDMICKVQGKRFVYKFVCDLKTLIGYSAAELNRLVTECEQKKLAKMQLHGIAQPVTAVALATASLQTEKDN
# Summary of the method: as §1
# ELF1 = ELF1 (Homo sapiens, UniProt P32519 1-619); conditions: protein: recombinant; tags: N-terminal GST; dsDNA, one strand shown
# ELF1, sequence (P32519 whole entry): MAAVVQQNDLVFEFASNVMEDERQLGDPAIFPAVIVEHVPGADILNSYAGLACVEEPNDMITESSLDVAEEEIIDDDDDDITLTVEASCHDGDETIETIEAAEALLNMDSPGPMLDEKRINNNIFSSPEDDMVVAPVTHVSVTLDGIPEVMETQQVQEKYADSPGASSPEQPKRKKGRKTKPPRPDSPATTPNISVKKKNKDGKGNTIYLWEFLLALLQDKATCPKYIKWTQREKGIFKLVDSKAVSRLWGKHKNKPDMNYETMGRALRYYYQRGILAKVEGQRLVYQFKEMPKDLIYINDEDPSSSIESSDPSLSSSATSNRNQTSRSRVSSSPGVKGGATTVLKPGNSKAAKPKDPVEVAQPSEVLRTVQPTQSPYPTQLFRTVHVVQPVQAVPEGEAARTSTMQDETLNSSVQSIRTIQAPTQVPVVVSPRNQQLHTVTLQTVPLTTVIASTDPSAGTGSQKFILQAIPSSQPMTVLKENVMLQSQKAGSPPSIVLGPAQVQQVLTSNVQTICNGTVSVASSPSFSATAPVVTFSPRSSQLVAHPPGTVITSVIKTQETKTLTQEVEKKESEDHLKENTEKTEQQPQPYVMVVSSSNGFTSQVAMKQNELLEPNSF
# Summary of the method: as §1
# EHF = molecular target: T4, EHF (Homo sapiens, UniProt Q9NZC4 1-300); conditions: protein: recombinant; tags: N-terminal GST; dsDNA, one strand shown
# T4 sequence: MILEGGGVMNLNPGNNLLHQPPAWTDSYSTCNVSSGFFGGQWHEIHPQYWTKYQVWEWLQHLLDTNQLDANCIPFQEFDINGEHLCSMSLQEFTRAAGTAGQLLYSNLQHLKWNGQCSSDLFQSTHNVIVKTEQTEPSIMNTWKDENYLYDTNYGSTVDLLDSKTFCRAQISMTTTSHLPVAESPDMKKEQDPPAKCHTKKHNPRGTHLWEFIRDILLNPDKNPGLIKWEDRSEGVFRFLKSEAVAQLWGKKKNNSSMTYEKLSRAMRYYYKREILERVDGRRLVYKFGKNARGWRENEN
# Summary of the method: as §1
# SPI1 = SPI1 (Homo sapiens, UniProt P17947 1-270); conditions: protein: recombinant; tags: N-terminal GST; dsDNA, one strand shown
# Summary of the method: as §1
# SPIB = SPIB (Homo sapiens, UniProt Q01892 1-262); conditions: protein: recombinant; tags: N-terminal GST; dsDNA, one strand shown
# SPIB, sequence (Q01892 whole entry): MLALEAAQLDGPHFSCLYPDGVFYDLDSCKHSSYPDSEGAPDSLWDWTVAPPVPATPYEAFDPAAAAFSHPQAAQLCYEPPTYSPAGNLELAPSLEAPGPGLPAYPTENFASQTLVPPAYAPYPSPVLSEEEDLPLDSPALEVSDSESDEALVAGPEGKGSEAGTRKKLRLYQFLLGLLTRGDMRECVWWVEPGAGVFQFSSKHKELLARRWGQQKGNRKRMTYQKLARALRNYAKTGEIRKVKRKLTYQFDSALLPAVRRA
# Summary of the method: as §1
# ELK3 = molecular target: T5, ELK3 (Homo sapiens, UniProt P41970 1-407); conditions: protein: recombinant; tags: N-terminal GST; dsDNA, one strand shown
# T5 sequence: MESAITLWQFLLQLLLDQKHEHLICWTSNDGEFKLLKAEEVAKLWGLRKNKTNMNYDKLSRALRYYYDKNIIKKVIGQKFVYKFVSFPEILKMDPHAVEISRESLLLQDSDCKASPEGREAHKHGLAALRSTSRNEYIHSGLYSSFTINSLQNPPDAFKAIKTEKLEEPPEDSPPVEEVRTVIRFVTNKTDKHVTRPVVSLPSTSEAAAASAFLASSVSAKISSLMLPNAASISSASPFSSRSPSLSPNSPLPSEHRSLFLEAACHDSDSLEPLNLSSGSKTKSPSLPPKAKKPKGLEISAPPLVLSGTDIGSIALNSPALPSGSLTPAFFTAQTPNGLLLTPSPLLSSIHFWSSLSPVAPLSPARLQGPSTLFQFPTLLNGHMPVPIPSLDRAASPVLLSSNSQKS
# Summary of the method: as §1
# FEV = molecular target: T6, FEV (Homo sapiens, UniProt Q99581 1-238); conditions: protein: recombinant; tags: N-terminal GST; dsDNA, one strand shown
# T6 sequence: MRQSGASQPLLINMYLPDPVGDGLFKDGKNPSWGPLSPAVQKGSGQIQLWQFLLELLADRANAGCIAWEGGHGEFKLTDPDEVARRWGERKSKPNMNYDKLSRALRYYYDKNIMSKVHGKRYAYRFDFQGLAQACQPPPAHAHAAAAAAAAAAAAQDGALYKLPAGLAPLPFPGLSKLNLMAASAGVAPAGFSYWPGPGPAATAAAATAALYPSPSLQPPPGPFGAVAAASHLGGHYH
# Summary of the method: as §1
# ETV5 = ETV5 (Homo sapiens, UniProt P41161 1-510); conditions: protein: recombinant; tags: N-terminal GST; dsDNA, one strand shown
# ETV5, sequence (P41161 whole entry): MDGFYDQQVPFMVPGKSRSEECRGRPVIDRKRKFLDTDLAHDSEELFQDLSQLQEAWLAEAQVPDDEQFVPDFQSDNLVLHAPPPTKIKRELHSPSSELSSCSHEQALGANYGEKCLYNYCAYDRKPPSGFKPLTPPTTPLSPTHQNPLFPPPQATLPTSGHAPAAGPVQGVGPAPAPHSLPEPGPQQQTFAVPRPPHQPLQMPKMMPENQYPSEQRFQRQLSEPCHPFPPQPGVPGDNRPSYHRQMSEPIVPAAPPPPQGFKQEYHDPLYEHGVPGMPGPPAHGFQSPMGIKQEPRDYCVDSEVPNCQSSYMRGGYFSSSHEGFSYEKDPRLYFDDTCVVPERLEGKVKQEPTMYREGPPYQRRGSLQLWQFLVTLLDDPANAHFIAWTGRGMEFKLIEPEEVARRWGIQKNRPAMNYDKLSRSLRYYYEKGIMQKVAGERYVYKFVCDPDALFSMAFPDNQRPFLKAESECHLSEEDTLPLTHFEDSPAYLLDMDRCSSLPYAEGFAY
# Summary of the method: as §1
# HSF1 = HSF1 (Homo sapiens, UniProt Q00613 1-529); conditions: protein: recombinant; tags: N-terminal GST; chain copies: 3; dsDNA, one strand shown
# HSF1, sequence (Q00613 whole entry): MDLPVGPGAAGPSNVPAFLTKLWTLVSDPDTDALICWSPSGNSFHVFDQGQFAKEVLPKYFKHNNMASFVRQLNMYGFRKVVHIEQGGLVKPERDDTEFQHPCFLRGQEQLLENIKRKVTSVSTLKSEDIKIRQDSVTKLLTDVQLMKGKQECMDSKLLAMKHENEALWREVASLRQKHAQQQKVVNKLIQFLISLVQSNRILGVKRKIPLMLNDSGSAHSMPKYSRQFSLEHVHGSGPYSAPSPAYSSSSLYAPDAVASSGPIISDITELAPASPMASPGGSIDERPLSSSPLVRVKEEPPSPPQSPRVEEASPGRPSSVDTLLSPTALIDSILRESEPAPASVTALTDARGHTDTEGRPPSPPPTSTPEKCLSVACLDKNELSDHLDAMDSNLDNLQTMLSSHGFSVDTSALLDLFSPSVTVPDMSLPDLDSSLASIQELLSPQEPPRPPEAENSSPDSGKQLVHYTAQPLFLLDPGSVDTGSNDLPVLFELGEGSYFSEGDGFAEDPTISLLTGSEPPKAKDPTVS
# Summary of the method: as §1
# SPIC = molecular target: T7, SPIC (Homo sapiens, UniProt Q8N5J4 1-248); conditions: protein: recombinant; tags: N-terminal GST; dsDNA, one strand shown
# T7 sequence: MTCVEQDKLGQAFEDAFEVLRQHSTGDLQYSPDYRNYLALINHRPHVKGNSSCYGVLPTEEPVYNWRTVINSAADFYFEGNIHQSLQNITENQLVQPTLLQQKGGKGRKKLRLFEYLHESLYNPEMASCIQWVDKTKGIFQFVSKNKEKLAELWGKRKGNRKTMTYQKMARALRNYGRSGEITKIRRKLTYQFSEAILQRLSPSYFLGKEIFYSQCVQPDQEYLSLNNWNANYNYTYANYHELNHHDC
# Summary of the method: as §1
# ELF4 = ELF4 (Homo sapiens, UniProt Q99607 1-663); conditions: protein: recombinant; tags: N-terminal GST; dsDNA, one strand shown
# ELF4, sequence (Q99607 whole entry): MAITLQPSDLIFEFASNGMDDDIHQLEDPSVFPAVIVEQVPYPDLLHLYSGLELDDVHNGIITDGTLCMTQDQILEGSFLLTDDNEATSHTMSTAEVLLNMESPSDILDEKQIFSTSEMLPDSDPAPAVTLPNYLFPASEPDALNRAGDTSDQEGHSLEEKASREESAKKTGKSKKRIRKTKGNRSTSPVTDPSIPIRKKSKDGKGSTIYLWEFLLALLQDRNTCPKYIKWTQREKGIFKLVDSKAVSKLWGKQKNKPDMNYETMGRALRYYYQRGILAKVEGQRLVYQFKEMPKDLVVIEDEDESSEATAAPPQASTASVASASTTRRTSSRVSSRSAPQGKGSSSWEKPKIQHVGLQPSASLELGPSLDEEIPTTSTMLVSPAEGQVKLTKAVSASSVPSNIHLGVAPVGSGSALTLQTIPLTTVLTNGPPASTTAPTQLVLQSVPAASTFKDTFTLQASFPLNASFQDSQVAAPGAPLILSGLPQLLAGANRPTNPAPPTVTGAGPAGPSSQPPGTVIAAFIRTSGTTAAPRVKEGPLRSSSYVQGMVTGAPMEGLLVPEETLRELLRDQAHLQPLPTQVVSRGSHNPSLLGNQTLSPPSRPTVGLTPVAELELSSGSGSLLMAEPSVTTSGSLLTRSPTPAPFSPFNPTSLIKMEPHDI
# Summary of the method: as §1
# ELK4 = molecular target: T8, ELK4 (Homo sapiens, UniProt P28324-2 1-405); conditions: protein: recombinant; tags: N-terminal GST; dsDNA, one strand shown
# T8 sequence: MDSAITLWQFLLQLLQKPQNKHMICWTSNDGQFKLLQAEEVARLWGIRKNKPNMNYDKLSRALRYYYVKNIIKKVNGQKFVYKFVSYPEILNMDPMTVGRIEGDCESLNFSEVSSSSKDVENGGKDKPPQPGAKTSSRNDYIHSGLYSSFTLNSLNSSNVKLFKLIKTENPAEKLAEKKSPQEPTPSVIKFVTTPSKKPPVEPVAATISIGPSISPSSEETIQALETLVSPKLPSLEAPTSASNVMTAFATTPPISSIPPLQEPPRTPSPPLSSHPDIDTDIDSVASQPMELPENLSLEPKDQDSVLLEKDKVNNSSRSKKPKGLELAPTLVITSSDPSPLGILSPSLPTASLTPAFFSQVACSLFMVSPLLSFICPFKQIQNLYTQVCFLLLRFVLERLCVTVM
# Summary of the method: as §1
# ETV2 = molecular target: T9, ETV2 (Homo sapiens, UniProt O00321 1-342); conditions: protein: recombinant; tags: N-terminal GST; dsDNA, one strand shown
# T9 sequence: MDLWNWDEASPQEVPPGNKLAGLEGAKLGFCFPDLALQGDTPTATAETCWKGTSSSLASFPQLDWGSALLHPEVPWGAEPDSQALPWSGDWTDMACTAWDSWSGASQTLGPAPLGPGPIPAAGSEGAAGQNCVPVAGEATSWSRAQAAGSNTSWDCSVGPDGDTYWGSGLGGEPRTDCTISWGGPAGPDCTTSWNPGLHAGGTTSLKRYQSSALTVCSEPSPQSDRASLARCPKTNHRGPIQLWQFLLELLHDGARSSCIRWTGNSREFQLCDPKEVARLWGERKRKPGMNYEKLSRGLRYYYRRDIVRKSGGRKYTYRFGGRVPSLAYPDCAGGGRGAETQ
# Summary of the method: as §1
# ELF3 = molecular target: T10, ELF3 (Homo sapiens, UniProt P78545 1-371); conditions: protein: recombinant; tags: N-terminal GST; dsDNA, one strand shown
# T10 sequence: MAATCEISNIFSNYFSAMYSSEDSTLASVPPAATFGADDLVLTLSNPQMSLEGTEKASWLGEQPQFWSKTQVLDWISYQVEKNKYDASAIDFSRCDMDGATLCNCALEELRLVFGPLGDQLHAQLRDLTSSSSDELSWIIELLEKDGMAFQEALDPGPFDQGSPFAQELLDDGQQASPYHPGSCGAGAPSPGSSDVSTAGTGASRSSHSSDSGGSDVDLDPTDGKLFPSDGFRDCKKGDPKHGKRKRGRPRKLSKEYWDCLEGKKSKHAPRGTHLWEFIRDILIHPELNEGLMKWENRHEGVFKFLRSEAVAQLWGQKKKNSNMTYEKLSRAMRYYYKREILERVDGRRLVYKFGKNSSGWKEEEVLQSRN
# Summary of the method: as §1
# CRX = CRX (Homo sapiens, UniProt O43186 1-299); conditions: protein: recombinant; tags: N-terminal GST; dsDNA, one strand shown
# CRX, sequence (O43186 whole entry): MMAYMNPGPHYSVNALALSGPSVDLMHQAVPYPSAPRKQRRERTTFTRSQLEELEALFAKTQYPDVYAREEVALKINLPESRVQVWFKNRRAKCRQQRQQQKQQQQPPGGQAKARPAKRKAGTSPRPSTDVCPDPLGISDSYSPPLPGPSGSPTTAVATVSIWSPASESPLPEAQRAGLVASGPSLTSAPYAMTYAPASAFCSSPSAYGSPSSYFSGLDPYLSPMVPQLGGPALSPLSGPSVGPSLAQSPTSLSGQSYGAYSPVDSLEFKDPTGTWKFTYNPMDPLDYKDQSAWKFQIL
# Summary of the method: as §1
# ETV1 = ETV1 (Homo sapiens, UniProt P50549 1-477); conditions: protein: recombinant; tags: N-terminal GST; dsDNA, one strand shown
# ETV1, sequence (P50549 whole entry): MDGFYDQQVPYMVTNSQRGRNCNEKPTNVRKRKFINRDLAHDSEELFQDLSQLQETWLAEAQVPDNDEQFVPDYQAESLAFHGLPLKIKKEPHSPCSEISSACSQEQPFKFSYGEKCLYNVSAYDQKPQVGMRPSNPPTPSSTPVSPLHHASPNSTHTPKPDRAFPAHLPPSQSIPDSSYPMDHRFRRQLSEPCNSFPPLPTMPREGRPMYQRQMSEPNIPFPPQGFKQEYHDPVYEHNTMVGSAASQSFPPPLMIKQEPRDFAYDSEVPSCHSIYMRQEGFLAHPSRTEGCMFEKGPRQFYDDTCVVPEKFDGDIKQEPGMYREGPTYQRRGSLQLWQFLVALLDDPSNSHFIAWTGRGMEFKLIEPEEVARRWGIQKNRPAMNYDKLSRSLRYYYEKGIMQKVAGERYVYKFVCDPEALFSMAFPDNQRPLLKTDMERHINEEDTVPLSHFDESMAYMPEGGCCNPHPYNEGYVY
# Summary of the method: as §1
sequence,measurement,setting,value
ACCGAA,binding signal,FLI1,"1.09 fold enrichment (6-mer frequency, TF over GST control)"
same,binding signal,ELK1,"1.04 fold enrichment (6-mer frequency, TF over GST control)"
same,binding signal,GABPA,"1.05 fold enrichment (6-mer frequency, TF over GST control)"
same,binding signal,ELF1,"1.11 fold enrichment (6-mer frequency, TF over GST control)"
same,binding signal,EHF,"1 fold enrichment (6-mer frequency, TF over GST control)"
same,binding signal,SPI1,"1.06 fold enrichment (6-mer frequency, TF over GST control)"
same,binding signal,SPIB,"1.01 fold enrichment (6-mer frequency, TF over GST control)"
same,binding signal,ELK3,"1.01 fold enrichment (6-mer frequency, TF over GST control)"
same,binding signal,FEV,"1.05 fold enrichment (6-mer frequency, TF over GST control)"
same,binding signal,ETV5,"1.06 fold enrichment (6-mer frequency, TF over GST control)"
same,binding signal,HSF1,"1.25 fold enrichment (6-mer frequency, TF over GST control)"
same,binding signal,SPIC,"1.12 fold enrichment (6-mer frequency, TF over GST control)"
same,binding signal,ELF4,"1.03 fold enrichment (6-mer frequency, TF over GST control)"
same,binding signal,ELK4,"1.06 fold enrichment (6-mer frequency, TF over GST control)"
same,binding signal,ETV2,"1.19 fold enrichment (6-mer frequency, TF over GST control)"
same,binding signal,ELF3,"1.11 fold enrichment (6-mer frequency, TF over GST control)"
same,binding signal,CRX,"1.08 fold enrichment (6-mer frequency, TF over GST control)"
same,binding signal,ETV1,"1.05 fold enrichment (6-mer frequency, TF over GST control)"
